Measurements: the supplement of paper PMC10037445
Whole data set: some 2,900 compounds, median “NF-kB SEAP reporter activity, fold change vs agonist alone” near 0.99, cut for the highest 2% near 2.6. Only a selection was taken, and the highest values are over-represented in it overall.

Columns and labels:
[1] = system: RAW-Dual; assay: NF-kB SEAP reporter activity, fold change vs agonist alone; cytotoxicity flag (confluency mask): cytotoxic (confluency <70% of control); higher = enhanced NF-kB activity
Outline: (§1)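 Reporter activity is given as fold change relative to agonist-alone wells. To measure it, 50 nL of library stock was pin-tooled onto RAW-Dual macrophages (50,000 cells/well, DMEM, 384-well plates), a PRR agonist followed 1 h later, and cells stayed at 37 °C, 5% CO2. Twenty hours on, supernatant was assayed for IRF (QuantiLuc luminescence) and NF-κB (QuantiBlue, 620 nm absorbance), and wells under 70% of agonist-control IncuCyte confluency in both mask sets were marked cytotoxic.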

[2] = system: RAW-Dual; assay: NF-kB SEAP reporter activity, fold change vs agonist alone; higher = enhanced NF-kB activity; settings: library stock concentration (final ~1000-fold dilution): 10 mM
Outline: as §1

[3] = system: RAW-Dual; assay: NF-kB SEAP reporter activity, fold change vs agonist alone; cytotoxicity flag (confluency mask): not cytotoxic; higher = enhanced NF-kB activity
Outline: as §1

[4] = agonist: ODN 1826 (TLR9) 0.5 ug/mL
[5] = agonist: Pam2CSK4 (TLR2/6) 0.1 ug/mL
[6] = agonist: Pam3CSK4 (TLR2/1) 0.1 ug/mL
[7] = cytotoxicity flag (confluency mask): cytotoxic (confluency <70% of control), agonist: MPLA (TLR4) […]
[8] = cytotoxicity flag (confluency mask): not cytotoxic, agonist: Imiquimod (TLR7) […]
[9] = cytotoxicity flag (confluency mask): not cytotoxic, agonist: MPLA (TLR4) […]
[10] = cytotoxicity flag (confluency mask): cytotoxic (confluency <70% of control), agonist: Imiquimod (TLR7) […]

Structure (SMILES): CNCCC(Oc1cccc2ccccc12)c1cccs1 (stereo not given) (library stock concentration (final ~1000-fold dilution): 10 mM)
- NF-kB SEAP reporter activity ([1]; agonist: LPS (TLR4) 0.1 ug/mL): 1.1
- NF-kB SEAP reporter activity [1, 4]: 0.191
- NF-kB SEAP reporter activity [1, 5]: 0.797
- NF-kB SEAP reporter activity [1, 6]: 0.525

Structure (SMILES): CNCCC(Oc1cccc2ccccc12)c1cccs1 (stereo not given)
- NF-kB SEAP reporter activity [2, 7]: 1.98

Structure (SMILES): OCC1OC(c2ccc(Cl)c(Cc3ccc(OC4CCOC4)cc3)c2)C(O)C(O)C1O (stereo not given)
- NF-kB SEAP reporter activity [2, 8]: 0.973
- NF-kB SEAP reporter activity [2, 9]: 1.06

Structure (SMILES): OCC1OC(c2ccc(Cl)c(Cc3ccc(OC4CCOC4)cc3)c2)C(O)C(O)C1O (stereo not given) (library stock concentration (final ~1000-fold dilution): 10 mM)
- NF-kB SEAP reporter activity ([3]; agonist: LPS (TLR4) 0.1 ug/mL): 1.12
- NF-kB SEAP reporter activity [3, 4]: 1.07
- NF-kB SEAP reporter activity [3, 5]: 0.963
- NF-kB SEAP reporter activity [3, 6]: 0.983

Structure (SMILES): O=C(Nc1ncc([N+](=O)[O-])s1)c1ccccc1O (library stock concentration (final ~1000-fold dilution): 10 mM)
- NF-kB SEAP reporter activity ([3]; agonist: LPS (TLR4) 0.1 ug/mL): 0.954
- NF-kB SEAP reporter activity [3, 4]: 1.21
- NF-kB SEAP reporter activity [3, 5]: 0.573
- NF-kB SEAP reporter activity [3, 6]: 0.684

Structure (SMILES): COc1ccc(CNC(=O)Nc2ncc([N+](=O)[O-])s2)cc1 (library stock concentration (final ~1000-fold dilution): 10 mM)
- NF-kB SEAP reporter activity ([3]; agonist: LPS (TLR4) 0.1 ug/mL): 2.74
- NF-kB SEAP reporter activity [3, 4]: 1.64
- NF-kB SEAP reporter activity [3, 5]: 0.864
- NF-kB SEAP reporter activity [3, 6]: 1.32

Structure (SMILES): COc1ccc(S(=O)(=O)NCc2ccc(C(=O)NCCc3ccc(Cl)cn3)cc2)cc1 (library stock concentration (final ~1000-fold dilution): 10 mM)
- NF-kB SEAP reporter activity ([3]; agonist: LPS (TLR4) 0.1 ug/mL): 1.36
- NF-kB SEAP reporter activity [3, 4]: 1.15
- NF-kB SEAP reporter activity [3, 5]: 0.849
- NF-kB SEAP reporter activity [3, 6]: 1.49

Structure (SMILES): O=C(Nc1ncc([N+](=O)[O-])s1)c1ccccc1O
- NF-kB SEAP reporter activity [2, 9]: 0.945

Structure (SMILES): COc1ccc(CNC(=O)Nc2ncc([N+](=O)[O-])s2)cc1
- NF-kB SEAP reporter activity [2, 8]: 1.2
- NF-kB SEAP reporter activity [2, 9]: 1.68

Structure (SMILES): COc1ccc(S(=O)(=O)NCc2ccc(C(=O)NCCc3ccc(Cl)cn3)cc2)cc1
- NF-kB SEAP reporter activity [2, 8]: 0.318
- NF-kB SEAP reporter activity [2, 9]: 1.19

Structure (SMILES): COCCOc1cnc2ccn(C(C)c3nnc4c(F)cc(-c5cnn(C)c5)cn34)c(=O)c2c1 (stereo not given) (library stock concentration (final ~1000-fold dilution): 10 mM)
- NF-kB SEAP reporter activity ([3]; agonist: LPS (TLR4) 0.1 ug/mL): 1.54
- NF-kB SEAP reporter activity [3, 4]: 1.11
- NF-kB SEAP reporter activity [3, 5]: 1.11
- NF-kB SEAP reporter activity [3, 6]: 1.13

Structure (SMILES): COCCOc1cnc2ccn(C(C)c3nnc4c(F)cc(-c5cnn(C)c5)cn34)c(=O)c2c1 (stereo not given)
- NF-kB SEAP reporter activity [2, 8]: 1.01
- NF-kB SEAP reporter activity [2, 9]: 1.01

Structure (SMILES): CCCCCCCCCCCCCCCC(=O)OCC(O)C1OC(O)=C(O)C1=O (stereo not given) (library stock concentration (final ~1000-fold dilution): 10 mM)
- NF-kB SEAP reporter activity ([3]; agonist: LPS (TLR4) 0.1 ug/mL): 1.15
- NF-kB SEAP reporter activity [3, 4]: 0.825
- NF-kB SEAP reporter activity [3, 5]: 0.949
- NF-kB SEAP reporter activity [3, 6]: 0.67

Structure (SMILES): CCCCCCCCCCCCCCCC(=O)OCC(O)C1OC(O)=C(O)C1=O (stereo not given)
- NF-kB SEAP reporter activity [2, 8]: 0.898
- NF-kB SEAP reporter activity [2, 9]: 1.01

Structure (SMILES): Cc1c[nH]c(-c2cnc(NCCNc3ccc(C#N)cn3)nc2-c2ccc(Cl)cc2Cl)n1.Cl
- NF-kB SEAP reporter activity [2, 8]: 2.27
- NF-kB SEAP reporter activity [2, 9]: 2.2

Structure (SMILES): Cc1c[nH]c(-c2cnc(NCCNc3ccc(C#N)cn3)nc2-c2ccc(Cl)cc2Cl)n1.Cl (library stock concentration (final ~1000-fold dilution): 10 mM)
- NF-kB SEAP reporter activity ([3]; agonist: LPS (TLR4) 0.1 ug/mL): 2.97
- NF-kB SEAP reporter activity [3, 4]: 2.78
- NF-kB SEAP reporter activity [3, 5]: 1.84
- NF-kB SEAP reporter activity [3, 6]: 3.48

Structure (SMILES): Cc1c[nH]c(-c2cnc(NCCNc3ccc(C#N)cn3)nc2-c2ccc(Cl)cc2Cl)n1
- NF-kB SEAP reporter activity [2, 8]: 2.12
- NF-kB SEAP reporter activity [2, 9]: 2.19

Structure (SMILES): Cc1c[nH]c(-c2cnc(NCCNc3ccc(C#N)cn3)nc2-c2ccc(Cl)cc2Cl)n1 (library stock concentration (final ~1000-fold dilution): 10 mM)
- NF-kB SEAP reporter activity ([3]; agonist: LPS (TLR4) 0.1 ug/mL): 3.08
- NF-kB SEAP reporter activity [3, 4]: 2.65
- NF-kB SEAP reporter activity [3, 5]: 2.12
- NF-kB SEAP reporter activity [3, 6]: 2.9

Structure (SMILES): CCOC(=O)Nc1ccc(NCc2ccc(F)cc2)nc1N.O=C(O)/C=C/C(=O)O (library stock concentration (final ~1000-fold dilution): 10 mM)
- NF-kB SEAP reporter activity ([3]; agonist: LPS (TLR4) 0.1 ug/mL): 1.03
- NF-kB SEAP reporter activity [3, 4]: 1.1
- NF-kB SEAP reporter activity [3, 5]: 0.993
- NF-kB SEAP reporter activity [3, 6]: 1.01

Structure (SMILES): CCOC(=O)Nc1ccc(NCc2ccc(F)cc2)nc1N.O=C(O)/C=C/C(=O)O
- NF-kB SEAP reporter activity [2, 8]: 0.871
- NF-kB SEAP reporter activity [2, 9]: 1.23

Structure (SMILES): CC(C)CN(CC(O)C(Cc1ccccc1)NC(=O)OC1COC2OCCC12)S(=O)(=O)c1ccc(N)cc1.CCO (stereo not given) (library stock concentration (final ~1000-fold dilution): 10 mM)
- NF-kB SEAP reporter activity ([3]; agonist: LPS (TLR4) 0.1 ug/mL): 1.78
- NF-kB SEAP reporter activity [3, 4]: 1.57
- NF-kB SEAP reporter activity [3, 5]: 1.42
- NF-kB SEAP reporter activity [3, 6]: 1.43

Structure (SMILES): CC(C)CN(CC(O)C(Cc1ccccc1)NC(=O)OC1COC2OCCC12)S(=O)(=O)c1ccc(N)cc1.CCO (stereo not given)
- NF-kB SEAP reporter activity [2, 8]: 1.42
- NF-kB SEAP reporter activity [2, 9]: 1.49

Structure (SMILES): COc1ccc(Cn2c3ncnc4c(ncn4Cc4ccc(OC)cc4)c-3nc2=O)cc1
- NF-kB SEAP reporter activity [2, 8]: 1.43
- NF-kB SEAP reporter activity [2, 9]: 2.08

Structure (SMILES): COc1ccc(Cn2c3ncnc4c(ncn4Cc4ccc(OC)cc4)c-3nc2=O)cc1 (library stock concentration (final ~1000-fold dilution): 10 mM)
- NF-kB SEAP reporter activity ([3]; agonist: LPS (TLR4) 0.1 ug/mL): 1.73
- NF-kB SEAP reporter activity [3, 4]: 1.45
- NF-kB SEAP reporter activity [3, 5]: 0.409
- NF-kB SEAP reporter activity [3, 6]: 0.8

Structure (SMILES): CC(=O)c1ccc2c(c1)c1cc(C(C)=O)ccc1n2CCNC(C)C
- NF-kB SEAP reporter activity [2, 10]: 0.147
- NF-kB SEAP reporter activity [2, 7]: 0.242

Structure (SMILES): CC(=O)c1ccc2c(c1)c1cc(C(C)=O)ccc1n2CCNC(C)C (library stock concentration (final ~1000-fold dilution): 10 mM)
- NF-kB SEAP reporter activity ([1]; agonist: LPS (TLR4) 0.1 ug/mL): 0.301
- NF-kB SEAP reporter activity [1, 4]: 0.193
- NF-kB SEAP reporter activity [1, 5]: 0.0764
- NF-kB SEAP reporter activity [1, 6]: 0.183

Structure (SMILES): COc1ccccc1-c1cc(Nc2cccc(CS(N)(=O)=O)c2)ncn1
- NF-kB SEAP reporter activity [2, 8]: 1.45
- NF-kB SEAP reporter activity [2, 9]: 2.59

Structure (SMILES): COc1cc(F)ccc1-c1ncnc(Nc2cccc(CS(C)(=N)=O)c2)n1 (stereo not given)
- NF-kB SEAP reporter activity [2, 10]: 1.26
- NF-kB SEAP reporter activity [2, 7]: 1.31

Structure (SMILES): NC(=O)c1cccc(-c2cc(Nc3ccc(OC(F)(F)F)cc3)ncn2)c1 (library stock concentration (final ~1000-fold dilution): 10 mM)
- NF-kB SEAP reporter activity ([3]; agonist: LPS (TLR4) 0.1 ug/mL): 1.21
- NF-kB SEAP reporter activity [3, 4]: 0.672
- NF-kB SEAP reporter activity [3, 5]: 0.944
- NF-kB SEAP reporter activity [3, 6]: 0.869

Structure (SMILES): NC(=O)c1cccc(-c2cc(Nc3ccc(OC(F)(F)F)cc3)ncn2)c1
- NF-kB SEAP reporter activity [2, 8]: 1.24
- NF-kB SEAP reporter activity [2, 9]: 1.11

Structure (SMILES): COc1cc(F)ccc1-c1ncnc(Nc2cccc(CS(C)(=N)=O)c2)n1 (stereo not given) (library stock concentration (final ~1000-fold dilution): 10 mM)
- NF-kB SEAP reporter activity ([1]; agonist: LPS (TLR4) 0.1 ug/mL): 0.786
- NF-kB SEAP reporter activity [1, 4]: 1.4
- NF-kB SEAP reporter activity [1, 5]: 0.277
- NF-kB SEAP reporter activity [1, 6]: 0.421

Structure (SMILES): COc1ccccc1-c1cc(Nc2cccc(CS(N)(=O)=O)c2)ncn1 (library stock concentration (final ~1000-fold dilution): 10 mM)
- NF-kB SEAP reporter activity ([3]; agonist: LPS (TLR4) 0.1 ug/mL): 2.67
- NF-kB SEAP reporter activity [3, 4]: 2.18
- NF-kB SEAP reporter activity [3, 5]: 0.783
- NF-kB SEAP reporter activity [3, 6]: 1.55

Structure (SMILES): CCOc1cc(=O)[nH]cc1-c1ccc(CC(=O)Nc2cc(C(C)(C)C(F)(F)F)on2)c(F)c1
- NF-kB SEAP reporter activity [2, 8]: 0.281
- NF-kB SEAP reporter activity [2, 9]: 0.545

Structure (SMILES): CCOc1cc(=O)[nH]cc1-c1ccc(CC(=O)Nc2cc(C(C)(C)C(F)(F)F)on2)c(F)c1 (library stock concentration (final ~1000-fold dilution): 10 mM)
- NF-kB SEAP reporter activity ([3]; agonist: LPS (TLR4) 0.1 ug/mL): 0.538
- NF-kB SEAP reporter activity [3, 4]: 0.276
- NF-kB SEAP reporter activity [3, 5]: 0.163
- NF-kB SEAP reporter activity [3, 6]: 0.188
